Results reported in the supplement of paper PMC3334620.
The full ranking holds about 33,000 sequences; the median of “E-score (-0.5 to 0.5)” is about -0.053, and the highest 2% start at about 0.37. The list comes from a sample in which the highest values are over-represented; it also holds similar and randomly drawn sequences.

What follows are sequences tested against Hap1 (UniProt P0CE41) (assay: PBM E-score (8-mer binding enrichment) (E-score (-0.5 to 0.5)); higher = stronger / more preferred TF binding). Settings: protein concentration: 200 nM; construct: GST-DNA-binding domain.
Chain of UniProt P0CE41 (P0CE41 whole entry, the tested form may be a part): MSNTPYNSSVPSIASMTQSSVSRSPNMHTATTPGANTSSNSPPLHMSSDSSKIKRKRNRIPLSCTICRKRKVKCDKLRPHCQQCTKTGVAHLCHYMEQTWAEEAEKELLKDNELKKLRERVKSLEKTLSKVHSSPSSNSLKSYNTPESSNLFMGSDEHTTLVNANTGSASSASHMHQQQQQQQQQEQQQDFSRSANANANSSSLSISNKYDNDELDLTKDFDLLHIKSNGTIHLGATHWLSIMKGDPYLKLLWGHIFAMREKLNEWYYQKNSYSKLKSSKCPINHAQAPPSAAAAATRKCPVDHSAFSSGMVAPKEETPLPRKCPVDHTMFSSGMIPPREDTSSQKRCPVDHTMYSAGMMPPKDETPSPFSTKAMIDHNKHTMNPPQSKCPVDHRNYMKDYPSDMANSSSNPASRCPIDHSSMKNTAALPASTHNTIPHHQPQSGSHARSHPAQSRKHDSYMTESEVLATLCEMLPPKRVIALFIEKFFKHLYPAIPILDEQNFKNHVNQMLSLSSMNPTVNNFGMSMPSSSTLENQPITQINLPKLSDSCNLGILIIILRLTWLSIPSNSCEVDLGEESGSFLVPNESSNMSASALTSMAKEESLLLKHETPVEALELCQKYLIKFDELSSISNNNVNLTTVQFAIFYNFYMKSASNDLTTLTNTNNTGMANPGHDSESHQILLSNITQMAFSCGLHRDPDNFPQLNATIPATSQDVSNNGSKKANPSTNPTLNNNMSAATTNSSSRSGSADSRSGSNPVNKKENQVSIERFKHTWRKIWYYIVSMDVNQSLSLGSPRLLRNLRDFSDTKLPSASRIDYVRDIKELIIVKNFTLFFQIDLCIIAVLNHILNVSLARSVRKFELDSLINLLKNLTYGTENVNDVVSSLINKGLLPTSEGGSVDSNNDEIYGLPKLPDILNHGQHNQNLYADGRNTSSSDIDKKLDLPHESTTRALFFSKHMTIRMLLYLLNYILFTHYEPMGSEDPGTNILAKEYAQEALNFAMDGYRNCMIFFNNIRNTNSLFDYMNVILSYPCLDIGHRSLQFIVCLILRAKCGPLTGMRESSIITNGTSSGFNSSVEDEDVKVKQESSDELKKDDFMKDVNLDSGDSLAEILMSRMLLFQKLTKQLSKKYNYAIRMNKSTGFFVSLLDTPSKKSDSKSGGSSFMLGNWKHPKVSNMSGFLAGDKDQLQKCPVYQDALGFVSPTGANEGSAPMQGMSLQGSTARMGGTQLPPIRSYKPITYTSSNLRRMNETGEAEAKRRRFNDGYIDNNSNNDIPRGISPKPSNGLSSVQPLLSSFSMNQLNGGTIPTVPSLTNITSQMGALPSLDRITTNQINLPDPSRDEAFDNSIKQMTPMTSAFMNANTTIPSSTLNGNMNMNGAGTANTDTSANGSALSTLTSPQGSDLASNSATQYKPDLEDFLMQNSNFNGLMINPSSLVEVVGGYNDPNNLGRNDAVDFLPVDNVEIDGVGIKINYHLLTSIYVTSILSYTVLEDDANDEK
In short: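 PURExpress in vitro transcription/translation supplied GST-tagged yeast transcription factors, either full-length or DNA-binding domain. Applied at about 100-200 nM to universal all-10-mer Agilent arrays double-stranded by primer extension, the bound protein was detected with fluorescent anti-GST. E-scores, modified Wilcoxon-Mann-Whitney statistics, were given by the Universal PBM Analysis Suite to ungapped eight-base words pooled with their reverse complements after masliner normalisation.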
In the case of CCAGCGAA, the “PBM E-score” value is reported as -0.0597. In the case of CCTCCGAG, the “PBM E-score” value is reported as 0.335. CTACCGGC was tested, and the “PBM E-score” value was 0.29. For CCCCCAAG, the “PBM E-score” value was -0.195. In the case of CCGGCCCA, the “PBM E-score” value is reported as 0.231. In the case of CGAGCGGA, the “PBM E-score” value is reported as 0.37. GCTCTACA was tested, and the “PBM E-score” value was -0.124. In the case of CAGAAGCC, the “PBM E-score” value is reported as -0.0458. CTGCGAGA was tested, and the “PBM E-score” value was -0.215. For CGATTTAC, the “PBM E-score” value was 0.149. For CCCAACAG, the “PBM E-score” value was -0.328. In the case of ACTATGCA, the “PBM E-score” value is reported as -0.16. For ATTTCCAA, the “PBM E-score” value was 0.0623. With GCGCCCGA the “PBM E-score” value was 0.353. CACCAAGC was tested, and the “PBM E-score” value was -0.174. With CGGATATC the “PBM E-score” value was 0.39. For GCGCAAAA, the “PBM E-score” value was -0.00131. ACCGGAAA was tested, and the “PBM E-score” value was 0.417. With TATTGCGA the “PBM E-score” value was 0.0517. In the case of AGCTCCGA, the “PBM E-score” value is reported as 0.411. For AGGCCACC, the “PBM E-score” value was -0.0824. In the case of ACTATCAA, the “PBM E-score” value is reported as 0.0295. AACTCCGT was tested, and the “PBM E-score” value was 0.447. In the case of CCCCGCAA, the “PBM E-score” value is reported as 0.258. ACCACAGC was tested, and the “PBM E-score” value was -0.127. With AGATTTAC the “PBM E-score” value was -0.103. In the case of CGTCGGAG, the “PBM E-score” value is reported as 0.313. ACTTCTAC was tested, and the “PBM E-score” value was -0.119. For AACTCCGA, the “PBM E-score” value was 0.474. With ATCCGGTC the “PBM E-score” value was 0.329. For ATAGTAGC, the “PBM E-score” value was 0.0136. CGAGTTAC was tested, and the “PBM E-score” value was -0.0647. ATTATCCC was tested, and the “PBM E-score” value was 0.0666. For CGGTCCGA, the “PBM E-score” value was 0.435. In the case of GAGGACGC, the “PBM E-score” value is reported as -0.0224. AAATCCGA was tested, and the “PBM E-score” value was 0.457. In the case of CGGCTTAA, the “PBM E-score” value is reported as 0.391. For CGCGAGGA, the “PBM E-score” value was 0.0251. In the case of AAGCCTCA, the “PBM E-score” value is reported as -0.136. In the case of AATTTCCA, the “PBM E-score” value is reported as 0.0738. For CTTTCGGA, the “PBM E-score” value was 0.399. In the case of CGTGAAAC, the “PBM E-score” value is reported as -0.0905. In the case of GCCAGAGA, the “PBM E-score” value is reported as -0.227. In the case of CTATGAGA, the “PBM E-score” value is reported as -0.248. With AGGCGATA the “PBM E-score” value was 0.119. ATTCGGAG was tested, and the “PBM E-score” value was 0.299. CCAGGTTC was tested, and the “PBM E-score” value was -0.153. With ACAGTGGA the “PBM E-score” value was -0.0195. AATAGATG was tested, and the “PBM E-score” value was -0.118. In the case of ACCGGAGG, the “PBM E-score” value is reported as 0.399. In the case of ACTGCCGA, the “PBM E-score” value is reported as 0.261. In the case of AGTCCACG, the “PBM E-score” value is reported as 0.0474. GGGGTATA was tested, and the “PBM E-score” value was 0.103. AGTCCGTC was tested, and the “PBM E-score” value was 0.325. For TGGGACCA, the “PBM E-score” value was -0.19. In the case of AGGTGCTA, the “PBM E-score” value is reported as -0.132. For AAACGGGA, the “PBM E-score” value was 0.217. ATACTGAG was tested, and the “PBM E-score” value was -0.143. In the case of CCGTCCGA, the “PBM E-score” value is reported as 0.399. For CAACGCCG, the “PBM E-score” value was 0.264. For GCCCGACA, the “PBM E-score” value was 0.255. AGCCGGTG was tested, and the “PBM E-score” value was 0.326. With ACCGGCGA the “PBM E-score” value was 0.39. In the case of GCGTCCGA, the “PBM E-score” value is reported as 0.305. For CTTCGGAA, the “PBM E-score” value was 0.403. TGAGCCAA was tested, and the “PBM E-score” value was -0.233. CGCCGGGC was tested, and the “PBM E-score” value was 0.332. In the case of CATCCGAG, the “PBM E-score” value is reported as 0.265. AAATCCGT was tested, and the “PBM E-score” value was 0.396. With CCTTTGGA the “PBM E-score” value was -0.215. With AGGGAATG the “PBM E-score” value was -0.197. CGGCGCCG was tested, and the “PBM E-score” value was 0.406. GGGTCCGA was tested, and the “PBM E-score” value was 0.38. With CGCCATCC the “PBM E-score” value was -0.00934. TTGCGCAA was tested, and the “PBM E-score” value was -0.00107. TCGGCCCA was tested, and the “PBM E-score” value was 0.304. For CCCCCGAA, the “PBM E-score” value was 0.312. In the case of CGCGAATA, the “PBM E-score” value is reported as 0.182. In the case of ATCGGAGG, the “PBM E-score” value is reported as 0.227. For GGGAGAAA, the “PBM E-score” value was 0.0441. For ACCCGAAT, the “PBM E-score” value was 0.314. In the case of ATCCGACC, the “PBM E-score” value is reported as 0.307. In the case of TCCGCCCA, the “PBM E-score” value is reported as 0.209. For GCCGGGCA, the “PBM E-score” value was 0.301. For ACGAACCA, the “PBM E-score” value was -0.038. In the case of GTCACCCA, the “PBM E-score” value is reported as -0.158. For TTAGAAAA, the “PBM E-score” value was -0.0981. In the case of GCTTAACC, the “PBM E-score” value is reported as -0.0526. For CAGGACCG, the “PBM E-score” value was -0.00407. With CTAAAACC the “PBM E-score” value was 0.291. With ACCAGAGT the “PBM E-score” value was -0.222. ACGCTCGG was tested, and the “PBM E-score” value was 0.375. GTCAGTCA was tested, and the “PBM E-score” value was -0.172. With CCTAGGGA the “PBM E-score” value was -0.112. ATACGGAA was tested, and the “PBM E-score” value was 0.33. In the case of CGGCGTTA, the “PBM E-score” value is reported as 0.476. ACCCGGGA was tested, and the “PBM E-score” value was 0.328. CCGGAAAA was tested, and the “PBM E-score” value was 0.432. In the case of CGGCTGTC, the “PBM E-score” value is reported as 0.175. TATCCAGA was tested, and the “PBM E-score” value was -0.0797. In the case of GGGATATA, the “PBM E-score” value is reported as 0.21. For ATTCCCGG, the “PBM E-score” value was 0.395. For CGATCGGC, the “PBM E-score” value was 0.312. For GGCGAACC, the “PBM E-score” value was 0.0857. With AAATCGGG the “PBM E-score” value was 0.246. With GACACAAA the “PBM E-score” value was 0.132. For AGAAATAA, the “PBM E-score” value was 0.0188. In the case of AACACAGA, the “PBM E-score” value is reported as -0.116. For ACCGACCG, the “PBM E-score” value was 0.314. For GATCTGCC, the “PBM E-score” value was 0.03. In the case of GTACCGTA, the “PBM E-score” value is reported as 0.0486. With GGTTCCAA the “PBM E-score” value was 0.14. For AATCTCCC, the “PBM E-score” value was 0.00843. CTAACGTC was tested, and the “PBM E-score” value was 0.00466. CTAACTGC was tested, and the “PBM E-score” value was -0.0433. In the case of CTGAGTTC, the “PBM E-score” value is reported as -0.0173. For AATGTCCG, the “PBM E-score” value was 0.443. For GACCGATA, the “PBM E-score” value was 0.434. AAGCCCGC was tested, and the “PBM E-score” value was 0.337. In the case of GCTATAGC, the “PBM E-score” value is reported as 0.0502. In the case of GTACGGTA, the “PBM E-score” value is reported as 0.0448. In the case of TAGACCCA, the “PBM E-score” value is reported as -0.194. In the case of CTCCGAAG, the “PBM E-score” value is reported as 0.401. With CAGTGCCC the “PBM E-score” value was 0.00772. AACGGTCG was tested, and the “PBM E-score” value was 0.23. In the case of TCACCGGA, the “PBM E-score” value is reported as 0.373. With AGCCGGCA the “PBM E-score” value was 0.334. ATAGCCTA was tested, and the “PBM E-score” value was -0.189. For ATGTCCGG, the “PBM E-score” value was 0.468. With GCGGTATA the “PBM E-score” value was 0.0943. With CGAATTAA the “PBM E-score” value was 0.0158. With GAGACGCC the “PBM E-score” value was 0.0301. CGGTTTAA was tested, and the “PBM E-score” value was 0.168. With AGCCAGGC the “PBM E-score” value was -0.141. AACGCGGG was tested, and the “PBM E-score” value was 0.267. In the case of ATCCCCCG, the “PBM E-score” value is reported as 0.366. For ATTCCCGA, the “PBM E-score” value was 0.395. With CGGTGCTC the “PBM E-score” value was 0.161. CGGCCAAG was tested, and the “PBM E-score” value was 0.195. CGGTCTGA was tested, and the “PBM E-score” value was 0.205. With CTGGTTAC the “PBM E-score” value was -0.205. With AGGGATAC the “PBM E-score” value was -0.181. In the case of TGTCCGAA, the “PBM E-score” value is reported as 0.412. With CTGCCCGA the “PBM E-score” value was 0.202. For AACTCCAA, the “PBM E-score” value was -0.0924. CTCAGGAA was tested, and the “PBM E-score” value was -0.108. ACCCGGCG was tested, and the “PBM E-score” value was 0.283. With CCGTCCTA the “PBM E-score” value was -0.104. CCCGGGCG was tested, and the “PBM E-score” value was 0.383. In the case of GATCGGGA, the “PBM E-score” value is reported as 0.136. CCTGAGTC was tested, and the “PBM E-score” value was -0.0525. GTCCGGGA was tested, and the “PBM E-score” value was 0.38. In the case of ACTGGGAG, the “PBM E-score” value is reported as -0.0791. With GCCCTTCA the “PBM E-score” value was -0.165. With GGGATAGA the “PBM E-score” value was -0.0284. ACACCTTC was tested, and the “PBM E-score” value was 0.105. CATCCGGC was tested, and the “PBM E-score” value was 0.342. For ACCGGACG, the “PBM E-score” value was 0.421. For ATTTTCCA, the “PBM E-score” value was -0.0537. For ACGACGGA, the “PBM E-score” value was 0.199. For TTCCGCAA, the “PBM E-score” value was 0.263. In the case of ACCGGGGC, the “PBM E-score” value is reported as 0.291. In the case of CCGAAAAC, the “PBM E-score” value is reported as 0.379. ACATCCAT was tested, and the “PBM E-score” value was -0.093.
